# Experimental data taken from PubChem BioAssay (NCATS).
# Inconclusive results are not listed. Entries that show only a call come without a potency. Unmarked numbers belong to inactive results. Calls of active or inactive are those of the source. The call rests on the fitted dose curve; in most records, active means well fitted curve in the direction sought with a large enough effect; inconclusive means small, poorly fitted or top-dose-only effect, or another doubt; inactive means no such curve, though single readings can be large or run the other way. Numbered stars: 1 amine (or outer) side, 2 acyl side, 3 side chain; on linkers, the order of the positions; unused ones are H or OH. Bridge positions count the residues as written; N and C are the ends. Square brackets hold non-standard residues; d marks the D form. Peptide text beside a SMILES is read from it. ξ: configuration not given here. X1 = CCCCCCCCCC(=O)[C@H](C(=O)[*:2])[C@@H]1CNC(=O)[C@@H](N[*:1])CS1; Phe(3R-OH) = O=C([C@@H](N[*:1])[C@H](O[*:3])c1ccccc1)[*:2]; NMeTrp(4-OMe) = CN[C@@H](Cc1c[nH]c2cccc(OC)c12)C(=O)O; ξThr(3R)(O-yl) = C[C@@H](O[*:3])C(N[*:1])C(=O)[*:2]; NMeThr(3ξ) = CN[C@H](C(=O)O)C(C)O; NMeL = CN[C@@H](CC(C)C)C(=O)O; NMeV = CN[C@H](C(=O)O)C(C)C; ξIle = CC[C@H](C)C(N)C(=O)O; ξV = CC(C)C(N)C(=O)O
# Assay: HPAF-II 18hr Apoptosis Induction qHTS against the NCATS CANVASS Library (AID 1347360)
# Details: HPAF-II caspase-3/7 luminescence; series mostly up to 46.1 µM
# Description: Natural products and their derivatives continue to be wellsprings of nascent therapeutic potential. However, many laboratories have limited resources for biological evaluation, leaving their previously isolated or synthesized compounds largely or completely untested. To address this issue, the Canvass library of natural products was assembled (https://tripod.nih.gov/canvass), in collaboration with academic and industry researchers, for quantitative high-throughput screening (qHTS) across a diverse set of cell-based and biochemical assays. The pure (>85% purity by liquid chromatography/mass spectrometry [LC/MS]) Canvass library of 346 natural products were submitted by 45 academic laboratories and companies around the world. We collected pure natural products to circumvent deconvolution and structure elucidation due to time and resource limitations. The library was formatted into 1536-well plates and evaluated in 50 qHTS (in an 11-pnt concentration series) bioassays with broad scope of disease-relevant mechanisms. The resulting data set from 50 different assays was then systematically analyzed to identify overall trends and specific natural products with interesting biological activities. Reported herein are the results of each individual qHTS and their corresponding assay protocol. The Caspase-Glo (R) (Promega) is a homogeneous, luminescent assay that measures caspase activity. The detection substrate contains tetrapeptide sequence DEVD in an "add-mix-measure" format. The reagent generates a luminescent signal produced by a thermostable luciferase. The luminescence is proportional to the amount of caspase activity in the assay reaction. National Center for Advancing Translational Sciences (NCATS), Rockville, MD National Institute of Health (NIH), Bethesda, Maryland
# Cancer Cell Apoptosis Assay 1. In a 1536 well, white solid bottom tissue culture plates (Corning 7494), HPAF-II cancer cells in DMEM + 10% FBS + 1% P/S media were dispensed in each well at a final concentration of 500 cells / well (5uL volume) using the Multidrop Combi (Thermo Fisher Scientific) dispenser. 2. Compounds were pin transferred (~23nL volume) via Wako Pin-tool (Wako Automation, Richmond VA) equipped with a 1536 pin head. The assay plates were treated with compounds in a concentration series with a final concentration range of 0.17nM to 103uM. 3. Doxorubicin was used as a control in a 16pnt titration (1mM; 1:2 dilution; 16-points; n = 2; column 3, rows 1 - 32) and was pin transferred via Wako Pin-tool equipped with a 1536 pin head. The final concentration range of doxorubicin is 0.1nM - 4uM. 4. The assay plates were incubated for 18 hours at 37 degrees C/5% CO2/95% Rh. 5. 3uL Caspase-Glo 3/7 (R) (Promega) detection reagent was then added to the assay plates (columns 2 - 48, rows 1 - 32) and incubated at room temperature, covered from light, for 15 min. 6. Luminescence signal was acquired via the ViewLux plate reader (PerkinElmer) using a clear filter, 20 second exposure and 2x binning settings.
# Potency means the concentration at half of the fitted maximal effect.
SMILES,Potency,caspase activation
C=CC(C)(C)C(=O)[C@@H](C)[C@@H]1CC[C@](C)(C=C)O1,inactive,
CC(=O)O[C@H]1CC[C@@]2(C)C(CC[C@]3(C)C2CC=C2C4CC(C)(C)CC[C@]4(C)CC[C@]23C)C1(C)C (stereo not given in full),inactive,
CC[C@H](C)C(NC(=O)[C@@H](NC)C(C)C)C(=O)NC1C(=O)N(C)[C@@H](C(C)O)C(=O)N[C@@H](C(C)C)C(=O)N(C)[C@@H](CC(C)C)C(=O)NC(C(C)C)C(=O)N(C)[C@@H](C(C)C)C(=O)N(C)[C@@H](Cc2c[nH]c3cccc(OC)c23)C(=O)N[C@@H](C(C)C)C(=O)N[C@@H]([C@H](O)c2ccccc2)C(=O)N[C@@H](C(C)C)C(=O)O[C@@H]1C (stereo partly drawn) (H-[NMeV][ξIle][ξThr(3R)(O-yl)][NMeThr(3ξ)]V[NMeL][ξV][NMeV][NMeTrp(4-OMe)]V[Phe(3R-OH)]V; ester 3-C),inactive,
CS/C=C/C(N)=O,inactive,
C[C@@H]1C[C@H]2C[C@]3(CCCCN3C)[C@@H]3C[C@H]2[C@H](C1)N(C)C3,inactive,
COC1C(O)C(OC(N)=O)C(Oc2ccc3c(O)c(NC(=O)c4ccc(O)c(CC=C(C)C)c4)c(=O)oc3c2C)OC1(C)C (stereo not given),inactive,
O=C(O)Cc1c[nH]c2ccccc12,inactive,
CCC1=C2CCCN3C(=O)O[C@H]([C@H]1OC(C)=O)[C@H]23,inactive,
O=C1c2c(O)cc(O)cc2O[C@@H](c2ccc(O)cc2)[C@@H]1c1c(O)cc(O)c2c(=O)cc(-c3ccc(O)c(O)c3)oc12,inactive,
C[C@@H]1C(=O)[C@]23CC[C@H]1C[C@]21O[C@H]2C(C)(C)C=CC(=O)[C@]23COC1=O,inactive,
CC1=CC[C@@]2(C[C@@H]1O)[C@@H](C(=O)O)CC[C@H]2C(C)C,inactive,
C=C[C@]1(C)CC[C@@H]([C@H](C)C(=O)OCC)O1,inactive,
CCCCCCCCC[C@@H]1C[C@@H]2CC[C@H]3[C@@H](C(=O)OCCCCN=C(N)N)[C@@H](C)N=C(N1)N23,inactive,
C=C1C[C@@]23C=CC(=O)[C@@](C)(CCCC(C)C(=O)O)[C@@H]2C[C@@H]1CC3 (stereo not given in full),inactive,
O=C(O)CC1OC(=O)c2c(O)cccc21 (stereo not given),inactive,
CN1CCc2cc3c(c4c2[C@H]1[C@@H](O)c1ccccc1-4)OCO3,inactive,
CN1C(=O)[C@]23SS[C@@]1(C)C(=O)N2[C@H]1Nc2ccccc2[C@]1(c1c[nH]c2ccccc12)[C@@H]3O,469 nM (active),
CC1(C)C=Cc2c(ccc3c2OC[C@@H](c2ccc(O)cc2O)C3)O1,inactive,
C=C1C[C@@]23C=CC(=O)[C@@](C)(CCC(=O)Nc4c(O)ccc(C(=O)O)c4O)C2C[C@@H]1C(O)C3 (stereo not given in full),inactive,
C[C@@]12C[C@@H](C[C@H]3C(=O)O[C@@H](c4ccoc4)[C@H](OC(=O)c4ccccc4)[C@@H]31)OC2=O,inactive,

SMILES,Potency,caspase activation
COc1ccc([C@@H]2c3cc(OC)c(OC)cc3C(=O)C(C)C2C)cc1OC (stereo not given in full),inactive,
C[C@@H]1O[C@@H](Oc2c(-c3ccc(O)cc3)oc3cc(O)cc(O)c3c2=O)[C@H](O)[C@H](O)[C@H]1O,inactive,
O=C(OC1Cc2c(O)cc(O)cc2OC1c1cc(O)c(O)c(O)c1)c1cc(O)c(O)c(O)c1 (stereo not given),inactive,
COc1cc(/C=C2/C(=O)N(c3ccc(O)cc3C(=O)O)[C@H](c3ccc(O)c(OC)c3)C2C(=O)Nc2ccc(O)cc2C(=O)O)ccc1O (stereo not given in full),inactive,
C=C[C@]1(C)CC[C@@H]([C@H](C)C(=O)/C=C/C(C)C)O1,inactive,
C=C1/C=C\C(CCC)=C\c2csc(n2)C(C)NC(=O)C[C@@]2(CC(=O)O)CCC(=C)[C@H](C1)S2 (stereo not given in full),inactive,
C[C@@]12CCC[C@@](C)(C(=O)O)[C@H]1CC[C@]13C[C@H]4C[C@H](O[C@@]4(C)C1)[C@H]32,inactive,
CO[C@@H]1[C@H](O)[C@@H](C)O[C@@H](OC[C@@H]2C(C)OC(=O)/C=C/[C@H](C)C(O[C@@H]3O[C@H](C)CC4(OC(=O)O[C@@H]4C)C3O)[C@@H](C)CC(C)C(=O)CC[C@H]3OC23)[C@@H]1OC (stereo not given in full),inactive,
C[C@@H]1O[C@@H](O[C@@H]2[C@@H](O)[C@H](O[C@@H]3[C@@H](O)[C@@H](O)C(O[C@H]4[C@H](OC(=O)[C@]56CCC(C)(C)C[C@H]5C5=CCC7[C@@]8(C)C[C@H](O)[C@H](O[C@@H]9C[C@H](CO)[C@@H](O)[C@H](O)[C@H]9O)[C@@](C)(CO)C8[C@H](O)C[C@@]7(C)[C@]5(C)CC6)OC[C@H](O)[C@@H]4O)O[C@H]3C)OC[C@H]2O)[C@H](O)[C@H](O)[C@H]1O (stereo not given in full),inactive,
Cc1cc(O)cc2oc(C[C@H](C)O)cc(=O)c12,inactive,
O=Cc1ccc2n1C[C@@]1(C[C@H](O)[C@@H](CO)O1)OC2,inactive,
C=C(C)CC[C@H](Cc1c(O)cc(O)c2c1O[C@H](c1ccc(O)cc1O)CC2=O)C(=C)C,inactive,
Oc1ccc(/C=C2/c3cc(O)cc(O)c3C(c3ccc(O)cc3)[C@H]2c2cc(O)cc(O)c2)cc1 (stereo not given in full),inactive,
C/C=C/c1cc(OC)c2c(c1)[C@@H](C)[C@H](c1ccc(O)c(OC)c1)O2,inactive,
CC(C)=CCC/C(C)=C/Cc1c(O)c(CC=C(C)C)c(O)c2c(=O)c3cc(O)ccc3oc12,inactive,
COc1ccc2oc3c(OC)c(OC)c(OC)c(OC)c3c(=O)c2c1,,4.09% [at 9.19 µM]
CCCCCCCCCC(=O)[C@@H]1C(=O)N[C@@H](CC(C)C)C(=O)N[C@H](C)C(=O)N2CCC[C@H]2C(=O)N[C@@H](C(C)C)C(=O)N[C@H]2CS[C@H]1CNC2=O (cyclo(L[dA]PV[X1])),inactive,
O=c1cc(-c2ccc(O)c(O[C@@H]3O[C@H](CO)[C@@H](O)[C@H](O)[C@H]3O)c2)oc2cc(O[C@@H]3O[C@H](CO)[C@@H](O)[C@H](O)[C@H]3O)cc(O)c12,inactive,
CC[C@@H]1C[C@@]2(CC)OC(=O)[C@@]3(CC)OC(=O)[C@@H]1[C@@H]23,inactive,
C[C@H]1C[C@@H]([C@@H]2CC[C@]34O[C@H](CC[C@@]35C[C@H](C)C(=O)O5)CN24)OC1=O,inactive,
